This note sets out measurements from PubChem BioAssay.

Several values for one entry are separate records, joined by “and”; a condition that tells them apart may be missing. Equal values may be shown once. Unmarked numbers belong to inactive results.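 How the source made its calls: active means inhibition at or above 50% relative to wild type and mutant plate controls; inactive means inhibition below 50%.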

In general, inhibition refers to the relative decrease from the control value, in per cent.

The nature of the assay: loss of swimming-algae plug formation – whole organism, Chlamydomonas reinhardtii, WT vs cilia-less mutant, absorbance, 96-well, primary screen (AID 463189).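 Further: 0% = wild type cc124 cells in DMSO and 100% = ciliumless bld1 mutant cells.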 Conditions: Chlamydomonas reinhardtii gravitaxis, OD600 absorbance, 2 days; at 10 µM; hits give high values.
For `Cc1ncc(CNC(=O)N(CCCl)N=O)c(N)n1`, the inhibition was 3.94%.

In the case of `NC(Cn1oc(=O)[nH]c1=O)C(=O)O` (stereo not drawn), the inhibition is -0.927%.

In the case of `CCCN1CCC[C@@H]2Cc3nc(N)ncc3C[C@H]21`, the inhibition is 4.12%.

In the case of `CN1CCC23CCCC[C@H]2C1Cc1ccc(O)cc13` (stereo partly drawn), the inhibition is -3.02%.

With `C=CCN1CCc2cccc3c2[C@H]1Cc1ccc(O)c(O)c1-3`, the inhibition was 6.2%.

For `COc1cc(C(O)CN)ccc1O` (stereo not drawn), the inhibition was 2.77%.

Take `CC(O)C(C)OC(=O)[C@@H]1C[C@@H]2c3cccc4c3c(cn4C(C)C)C[C@H]2N(C)C1` (stereo partly drawn): the inhibition is 33.8%.

With `COc1cc(C[C@@H](C)N)c(OC)cc1I`, the inhibition was -7.2%.

With `CS(=N)(=O)CC[C@H](N)C(=O)O` (stereo partly drawn), the inhibition was 3.52%.

Turning to `c1ccc2nc(N3CCNCC3)ccc2c1`, the inhibition is 4.23%.

`CCCN1CC[C@@H]2c3cc(O)ccc3CC[C@@H]21`: the inhibition is -3.65%.

Take `COc1cc(CCN)ccc1O`: the inhibition is 2.21%.

On to `CCN(CC)C(=O)N[C@H]1C=C2c3cccc4[nH]cc(c34)C[C@H]2N(C)C1`, for which the inhibition is 8.76%.

For `CCN(CC)c1ncnc2c1ncn2[C@@H]1O[C@H](COP(=O)(O)OP(=O)(O)C(Br)(Br)P(=O)(O)O)[C@@H](O)[C@H]1O`, the inhibition is -12.6%.

For the compound `CCCN1CCC[C@H](c2cccc(O)c2)C1`, the inhibition is 0.621%.

Take `NC(CP(=O)(O)O)C(=O)O` (stereo not drawn): the inhibition is 5.89%.

As for `CC[C@@]1(O)C(=O)OCc2c1cc1n(c2=O)Cc2cc3ccccc3nc2-1`, the inhibition is 23.3%.

For `NN=C(N)N`, the inhibition is 15.6% and 6.1%.

Turning to `CCCCC/C=C\C/C=C\C/C=C\C/C=C\CCCC(=O)NCC(=O)O`, the inhibition was -0.074%.

For `CC1OC1P(=O)(O)O` (stereo not drawn), the inhibition is 0.291%.

As for `CN1CCC(c2c[nH]c3ccc(O)cc23)CC1`, the inhibition was 4.07%.

Take `C[N+]1(C)CCC(OC(=O)C(c2ccccc2)c2ccccc2)CC1`: the inhibition is -7.08%.

Regarding `CCCN1CCc2cccc3c2[C@H]1Cc1ccc(O)c(O)c1-3`, the inhibition is 0.62%.

Turning to `CCCN(CCC)CCc1c[nH]c2ccc(C(N)=O)cc12`, the inhibition is -0.498%.

With `O=C(O)c1cc[c]([Hg][Cl])cc1`, the inhibition was 9.04%.

`C=CCN1CCC2(C)c3cc(O)ccc3CC1C2C` (stereo not drawn): the inhibition was 0.366%.

For the compound `C[Se]C[C@H](N)C(=O)O`, the inhibition is 1.72%.

Consider `O=[N+]([O-])c1ccc(O[C@@H]2O[C@H](CO)[C@@H](O)[C@H](O)[C@H]2F)c([N+](=O)[O-])c1`, for which the inhibition was 3.53%.

On to `C[C@]12CC[C@H](O)CC1=CC[C@@H]1[C@@H]2CC[C@]2(C)C(=O)CC[C@@H]12`, for which the inhibition was -2.3%.

`CCCN1CCc2cc(O)cc3c2[C@H]1Cc1ccc(O)c(O)c1-3`: the inhibition is 0.25%.

With `O=C1CC[C@@]2(O)C3Cc4ccc(O)c5c4C2(CCN3CC2CC2)[C@H]1O5` (stereo partly drawn), the inhibition is -3.7%.

Regarding `Oc1cc2c(cc1O)[C@H]1c3ccccc3CN[C@@H]1CC2`, the inhibition was -2.75%.

Take `C[C@]12CC[C@H]3[C@@H](CCC4C[C@H](O)CC[C@@]43C)[C@@H]1CC[C@@H]2O` (stereo partly drawn): the inhibition is 2.75%.

As for `Clc1cccc(N2CCNCC2)c1`, the inhibition is 1.7%.

`N[C@@H](Cn1ccc(=O)[nH]c1=O)C(=O)O`: the inhibition was -4.9%.

As to `CCN(CC)C(=O)N[C@@H]1C=C2c3cccc4[nH]cc(c34)C[C@H]2N(C)C1`, the inhibition is 9.57%.

On to `O=[N+]([O-])c1ccc2nc(N3CCNCC3)ccc2c1`, for which the inhibition was 14.2%.

Consider `O=C1NCN(c2ccccc2)C12CCN(CC1COc3ccccc3O1)CC2` (stereo not drawn), for which the inhibition is 6.88%.
